TDP1 inh: blocks human tyrosyl-DNA phosphodiesterase 1; Q9NUW8; recombinant TDP1, AlphaScreen DNA substrate cleavage; Potency, µM (top dose mostly 130 µM), usual class: inhibitors; 350,000 tested, 0.28% active; further: nearly all actives have a fitted effect of over 40% in size
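Recombinant E. coli-expressed Tdp1 (1 nM) preincubated with compound 15 min at RT, then 5'-biotin/3'-phosphotyrosine-FITC DNA substrate (15 nM) added for 5 min. AlphaScreen beads (10 ug/ml) added, 10 min RT; tyrosine-FITC cleavage read as signal loss.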
FEN1 inhibitor: human FEN1 inhibition; Recombinant FEN1 flap cleavage, fluorescence, 15 min; Potency, µM (titrated, usually from 114 µM), hits mostly inhibitors; 390,000 tested, 0.35% active; further: nearly all actives have a fitted effect of over 65% in size
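Enzyme 10 nM, 15 min RT preincubation with compound; start with substrate 50 nM final; reads at 0 and 15 min; qHTS titration, four-parameter Hill fit.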
POLB inh: DNA polymerase beta (human) inhibition | P06746 | Pol beta primer extension/strand displacement, fluorescence kinetic | Potency, µM (top dose mostly 114 µM), usual class: inhibitors | 340,000 tested, 1.3% active
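Preincubation: enzyme (10 nM) with compound, 15 min, RT. Reaction: substrate added to 50 nM final. Reads: 0 and 10 min. Analysis: normalized, Hill fit.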
Pol iota inh: blocks human DNA polymerase iota activity; Pol iota fluorescent replication assay, 10 min; Potency, µM (titrated, usually from 115 µM), usual class: inhibitors; 390,000 tested, 1% active; AID 588590
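Pol iota at 10 nM preincubated 15 min with compounds at room temperature; reaction started with fluorescent substrate, 50 nM final. Fluorescence read kinetically at 0 and 10 min; buffer-only wells as negative control.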
Pol kappa inh-1: blocks human DNA polymerase kappa activity | Potency, µM (top dose mostly 107 µM), hits mostly inhibitors | purified Pol kappa, fluorescent DNA synthesis assay, 10 min | 400,000 tested, 0.53% active | AID 588579 | Q9UBT6
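Activity was followed as the change in fluorescence between reads at 0 and 10 min after starting the reaction with 50 nM substrate. Beforehand, 10 nM polymerase had been preincubated with compound for 15 min at room temperature.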
Pol eta inh-1: inhibitors of human DNA polymerase eta. AID 588591. recombinant Pol eta, fluorescent DNA replication assay. 390,000 tested, 1.2% active. Q9Y253. Potency, µM (series often up to 114 µM), actives largely listed as inhibitors
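Pol eta (10 nM) was preincubated with compounds for 15 min at room temperature, after which fluorescent replication substrate (50 nM final) was added to start the reaction. Fluorescence was read kinetically at 0 and 10 min.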
PGK validate: blocks T. brucei phosphoglycerate kinase | shares compounds with Pol kappa inh-1 | TbPGK coupled GAPDH assay, Kinase-Glo luminescence | Potency, µM (series often up to 57.5 µM), most hits filed as inhibitors | 500 tested, 79% active | AID 686980; further: nearly all actives have a fitted effect of over 65% in size
Pol iota confirm: Human Pol iota inhibitor confirmatory assay. shares compounds with Pol kappa inh-1. Pol iota primer extension, TAMRA/BHQ fluorescence. Potency, µM, actives largely listed as inhibitors. 1,500 tested, 77% active
Pol kappa inh-2: Pol kappa (human) inhibition, cherry-pick confirmation; Potency, µM, actives largely listed as inhibitors; AID 720501; purified Pol-kappa, fluorescent strand-displacement substrate; 920 tested, 76% active; shares compounds with Pol eta inh-1
Pol eta inh-2: Pol eta (human) inhibition, cherry-pick confirmation. shares compounds with Pol eta inh-1. Pol eta primer extension, TAMRA/BHQ fluorescence, 10 min. Potency, µM, actives largely listed as inhibitors. 2,600 tested, 64% active. AID 720502
Numbers stand for hits; [ ] = another dose, or the depositor's remark. A selection: hits, their analogues and other compounds. The true share with any hit is near 2.4%. The call rests on the fitted dose curve; in most records, active means well fitted curve in the direction sought with a large enough effect; inconclusive means small, poorly fitted or top-dose-only effect, or another doubt; inactive means no such curve, though single readings can be large; an effect the other way counts as inactive or inconclusive.

`O=C(O)c1cc(/C=C/C(=O)c2cc(F)ccc2O)c2c(c1)COCO2` gave FEN1 inhibitor inactive, POLB inh inconclusive, Pol iota inh 14µM, Pol kappa inh-1 inconclusive, Pol eta inh-1 22µM, Pol iota confirm 67 and Pol eta inh-2 48.
Screening COc1cc2c(cc1OC)[C@@H]1C(=O)c3ccc4c(c3O[C@@H]1CO2)C=CC(C)(C)O4 returned TDP1 inh inactive and Pol kappa inh-1 inactive[19.4 µM].
`CSc1ccc(S(=O)(=O)NCC(=O)OCC(=O)N2CCCC2=O)cc1[N+](=O)[O-]` gave TDP1 inh inactive, FEN1 inhibitor inactive, Pol iota inh inactive, Pol kappa inh-1 inactive and Pol eta inh-1 inactive.
O=c1c(-c2ccc([N+](=O)[O-])cc2)coc2c(O)c(O)ccc12 was read as TDP1 inh inactive, FEN1 inhibitor inconclusive, POLB inh inconclusive, Pol iota inh 8.9µM, Pol kappa inh-1 7.1µM, Pol eta inh-1 3.2µM, PGK validate 2.6µM and Pol eta inh-2 8.5.
Screening Cc1ccccc1N(C)C1=N[S+](=O)([O-])c2ccccc21 returned TDP1 inh inactive.
`CCOC(=O)C1=C(C)N(C[C@@H]2CC[C@@H](Cc3ccc(-c4ccccc4)cc3)O2)C(=O)NC1c1ccc(SCc2ccco2)c([N+](=O)[O-])c1` (stereo not given in full) gave TDP1 inh inactive, FEN1 inhibitor inactive, Pol iota inh inconclusive, Pol kappa inh-1 inconclusive, Pol eta inh-1 13µM, Pol iota confirm 60, Pol kappa inh-2 17 and Pol eta inh-2 48.
Screening CC1CCC2C(C)C3C(CC4[C@@H]5CC=C6C[C@@H](O)CC[C@]6(C)C5CC[C@]34C)N2C1 (stereo not given in full) returned TDP1 inh inactive and Pol kappa inh-1 inactive.
For COc1cc(O)c(C(=O)O)c(O)c1 the results were TDP1 inh inactive and Pol kappa inh-1 inactive.
`O=C1NN(c2ccccc2)C(=O)/C1=C/c1ccc(-c2ccc(Cl)c(C(=O)O)c2)o1` gave TDP1 inh 16µM, FEN1 inhibitor inconclusive, POLB inh 13µM, Pol iota inh inconclusive, Pol kappa inh-1 inconclusive, Pol eta inh-1 7.1µM, Pol iota confirm 42 and Pol eta inh-2 30.
CCc1nn2c(=O)cc(COc3ccc(/C=C4\C(=N)N5N=C(CC(C)C)SC5=NC4=O)cc3)nc2s1 was read as FEN1 inhibitor inactive, POLB inh inconclusive, Pol iota inh inconclusive, Pol kappa inh-1 inactive, Pol eta inh-1 inconclusive, Pol iota confirm 75 and Pol eta inh-2 76.
`FC(F)(F)C1=Nc2cccc3cccc(c23)N1` gave FEN1 inhibitor 50µM, Pol iota inh 1.6µM, Pol kappa inh-1 6.3µM, Pol eta inh-1 2.2µM, Pol iota confirm 17, Pol kappa inh-2 7.5 and Pol eta inh-2 21.
CCn1c2cc(C)sc2c2cnn(Cc3ccccc3F)c(=O)c21 was read as TDP1 inh inactive.
For O=C(C[n+]1ccccc1Cl)c1ccc(Br)cc1 the results were FEN1 inhibitor inactive, Pol iota inh inconclusive and Pol kappa inh-1 inactive.
For COc1ccc(CN(C(=O)/C=C/c2ccco2)C2CCS(=O)(=O)C2)cc1 (stereo not given) the results were TDP1 inh inactive, FEN1 inhibitor inactive, POLB inh 20µM, Pol iota inh 18µM, Pol kappa inh-1 inconclusive, Pol eta inh-1 50µM, Pol iota confirm 53 and Pol eta inh-2 85.
For COc1ccccc1C(=O)Nc1ccc(S(=O)(=O)Nc2nc(C)cc(C)n2)cc1 the results were TDP1 inh inactive, FEN1 inhibitor inactive, POLB inh inactive, Pol iota inh inactive, Pol kappa inh-1 inactive and Pol eta inh-1 inactive.
COc1cccc(C2C3=C(N=c4s/c(=C\c5cccc(O)c5)c(=O)n42)c2ccccc2CC3)c1OC (stereo not given) was read as TDP1 inh inactive, FEN1 inhibitor inactive, POLB inh inactive, Pol iota inh inactive, Pol kappa inh-1 inactive and Pol eta inh-1 inactive.
For Cc1ccc(-n2c3c(c(=O)[nH]c2=O)C(NC(=O)c2ccccc2C)(C(F)(F)F)C(=O)N3)cc1 (stereo not given) the results were TDP1 inh inactive, FEN1 inhibitor inactive, POLB inh inconclusive, Pol iota inh inactive, Pol kappa inh-1 inactive and Pol eta inh-1 inactive.
`O=C(O)Cc1ccc(NC(=O)c2ccc3c(c2)C(=O)N(Cc2ccco2)C3=O)cc1` gave TDP1 inh inactive, FEN1 inhibitor inactive, POLB inh inactive, Pol iota inh 11µM, Pol kappa inh-1 inconclusive, Pol eta inh-1 4µM, Pol iota confirm 60 and Pol eta inh-2 24.
For Cn1cnc(S(=O)(=O)Nc2ccccc2N2CCOCC2)c1 the results were TDP1 inh inactive, FEN1 inhibitor inactive, POLB inh inactive, Pol iota inh inactive, Pol kappa inh-1 inactive and Pol eta inh-1 inactive.
Cc1ccc(CCNC(=O)c2cc3c(s2)-c2ccccc2OC3)cc1 was read as TDP1 inh 40µM, FEN1 inhibitor inconclusive, POLB inh 14µM, Pol iota inh 79µM, Pol kappa inh-1 inconclusive, Pol eta inh-1 inconclusive, Pol iota confirm 47 and Pol eta inh-2 inconclusive.
O=C(/C=C/c1ccco1)N1CCN(S(=O)(=O)c2ccccc2)CC1 was read as TDP1 inh 10µM, FEN1 inhibitor inactive, Pol iota inh 50µM, Pol kappa inh-1 inconclusive, Pol eta inh-1 18µM, PGK validate 9.2µM, Pol kappa inh-2 inconclusive and Pol eta inh-2 inconclusive.
Screening C=CCc1cc(/C=C/c2nc(O)c([N+](=O)[O-])c(=O)[nH]2)cc(OC)c1O returned TDP1 inh inconclusive, FEN1 inhibitor 45µM, POLB inh 25µM, Pol iota inh inconclusive, Pol kappa inh-1 79µM, Pol eta inh-1 11µM, Pol iota confirm inconclusive and Pol eta inh-2 30.

Screens (PubChem)
